# Source: PubChem (several laboratories)
# Wnt act: activators of Wnt/beta-catenin signaling; hit rate 1.2% among 300,000; activation, % at 9.35 µM; Wnt/beta-catenin reporter cell assay, activator, plate reader; in the data active means activation above about 30%, passing the limit was not always enough;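 further: 0% = neutral control wells and 100% = positive control wells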
# MITF TRPM1 HTS: activators of MITF-driven TRPM1 promoter activity in SK-MEL-5 cells. SK-MEL-5 TRPM1-promoter luciferase, 24 h; % of positive control, neutral wells = 0. activation, % at 12.5 µM. hit rate 0.75% among 300,000;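 active means mean activation of at least 80% with every replicate also reaching 80%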;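 further: 0% = neutral control wells and 100% = parthenolide positive control wells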
# SMARCA2 activ: activators of SMARCA2 function; MG213 cells, MMTV-luciferase reporter, dexamethasone, overnight; activation, % at 9.1 µM; hit rate 1% among 370,000; in the data active means activation above about 7.8%;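 further: 0% = vehicle wells and 100% = reference activator wells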
# FGF22 binding: shifts melting point of recombinant human FGF22; recombinant FGF22 thermal shift, SYPRO orange fluorescence; percent of sucrose octasulfate shift, DMSO zero; activity (Tm shift, normalised), % at 9.99 µM; hit rate 1.5% among 340,000; AID 651658;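 active means mean Tm shift, scaled 0 neutral to 100 positive control, at about 1.3% or above, every replicate too, limit read from the data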
# Target sequence (Q9HCT0 whole entry, looked up): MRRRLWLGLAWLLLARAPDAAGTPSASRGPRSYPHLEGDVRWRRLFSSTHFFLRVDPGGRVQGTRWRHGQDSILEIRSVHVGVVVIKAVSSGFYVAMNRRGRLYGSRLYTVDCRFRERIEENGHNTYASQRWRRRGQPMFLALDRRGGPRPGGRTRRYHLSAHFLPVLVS
# MLL AF4-AF9 inh: MLL-AF4/AF9 protein interaction inhibition; AlphaScreen, biotin-AF4 peptide binding to FLAG-AF9; inhibition, % at 10 µM; hit rate 0.47% among 350,000;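 active means every replicate reaching a set inhibition limit, whatever the replicate mean, cut at about 25% in these data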;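 further: 0% = plate neutral control median and 100% = total signal loss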
# esBAF inh: inhibitors of esBAF chromatin remodeling in mouse ES cells; Bmi1-luciferase knock-in reporter, 24 h; 100% = twice the neutral-well signal; reporter increase, % at 12.5 µM; hit rate 2% among 350,000; AID 602393; in the data active means activation above about 40%;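 further: 0% = median of the plate's neutral control wells and 100% = double that signal; a rise in the Bmi1 reporter signal indicates esBAF inhibition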
# * marks the source's active call; other numbers are inactive results; ? = inconclusive; nt = no result shown; ! = a repeat was not active. Only some compounds are listed: those with a hit (about 4.3% of all), similar ones and a draw of the others.
SMILES,Wnt act,MITF TRPM1 HTS,SMARCA2 activ,FGF22 binding,MLL AF4-AF9 inh,esBAF inh
COC(=O)Cc1cc(=O)[nH]c(/N=C(\N)Nc2cccc(C)c2)n1,2,7,1,43*,-2,nt
COc1ccc(Cc2c(-c3ccc(OC)c(OC)c3)nc3ccc(C)cn23)c(C)c1,-3,nt,-3,0,3,-7
C[C@@H]1CN([C@H](C)CO)S(=O)(=O)c2ccc(-c3cccc(C(=O)N(C)C)c3)cc2O[C@@H]1CN(C)C,nt,nt,nt,0,12,-2
O=C1c2ccccc2NC(c2ccc(-c3cccc(F)c3)o2)N1O (stereo not drawn),46*,?,6,0,12,84*
C[C@H](CO)N1C[C@H](C)[C@@H](CN(C)S(=O)(=O)c2ccc(Cl)cc2)Oc2c(NC(=O)Nc3cccc4ccccc34)cccc2C1=O,nt,nt,nt,0,2,0
CNC(=O)c1ccsc1NC(=O)CCS(=O)(=O)c1ccccc1,-1,1,0,43*,-1,nt
CC1CCN(C(=O)CSc2nc3ccccc3s2)CC1,42*,38,7,nt,nt,33
COc1ccc2c3c([nH]c2c1)[C@H](CO)N(C(C)=O)CC31CCN(Cc2cc(-c3ccccc3)on2)CC1,nt,nt,nt,nt,30*,nt
COc1ccc(C(O)c2nc(-c3ccc4ccccc4c3)cs2)cc1 (stereo not drawn),1,nt,-1,0,-6,58*
Cc1ccc(C(=O)CNc2ccccc2)cc1,6,62,3,0,0,62*
CCN(CC)C(=O)c1cc2c(=O)c3cc(Cl)ccc3oc2nc1C,22,48,4,0,0,45*
Cc1ccc(C2/C(=C(\O)c3cnn(-c4ccccc4)c3C)C(=O)C(=O)N2CCN(C)C)o1 (stereo not drawn),-2,nt,2,nt,nt,48*
COc1ccc2c3c(n(C)c2c1)[C@@H](CO)N(Cc1ccccc1)CC31CCN(CC2CC2)CC1,nt,nt,nt,0,3,nt
O=C(c1ccco1)n1nc(-c2ccccc2)nc1SCc1ccccc1,41*,58,-1,nt,nt,47*
N#Cc1nc(-c2ccccc2)oc1NCCCn1ccnc1,0,-13,1,43*,2,4
CCCN1C[C@H](C)[C@@H](OC)CN(C)C(=O)c2cc(NC(=O)NC3CCCC3)ccc2OC[C@@H]1C,nt,nt,nt,nt,-3,nt
CC(C)(C)c1ccc(OC(=O)N2CCOCC2)cc1,1,71,4,0,0,45*
COc1ccc(-c2cc(C(=O)NCc3ccccc3)no2)cc1OC,nt,8,-1,nt,nt,-8
COc1ccc(C(=O)Nc2cccc(NC(C)=O)c2)cc1,-1,nt,5,0,-2,25
O=C(Nc1ccc(OC(F)(F)F)cc1)c1cnc2n(c1=O)CCS2,9,7,-3,0,-2,48*
O=C(C[C@@H]1CC[C@H]2[C@@H](COC[C@@H](O)CN2Cc2ccc(Oc3ccccc3)cc2)O1)N1CCc2ccccc2C1,nt,nt,nt,0,9,-13
COCCNC(=O)C[C@@H]1CC[C@@H]2[C@H](COC[C@@H](O)CN2C(=O)c2cc(Cl)cc(Cl)c2)O1,nt,nt,nt,0,-32,-5
CCOC(=O)c1cccc(N2C(=O)Nc3ccccc3N2O)c1,2,-3,-1,nt,nt,nt
CNC[C@H](CC1CCCCC1)NC[C@H](Cc1ccccc1)NCCC12CC3CC(CC(C3)C1)C2,-25,-44,0,0,40*,-8
CCCn1nnc(NC(=O)c2ccc(-c3ccccc3)cc2)n1,29,92*,1,0,-43,41*
SMILES,Wnt act,MITF TRPM1 HTS,SMARCA2 activ,FGF22 binding,MLL AF4-AF9 inh,esBAF inh
COc1ccc(S(=O)(=O)N2CCCCN3[C@@H](CO)[C@H](c4ccc(C#CC5CC5)cc4)[C@@H]3C2)cc1,nt,nt,nt,-1,13,nt
CC(=O)NCCNc1nc2cc(-c3ccc(C)cc3)sc2c(=O)n1C,5,nt,-4,0,2,54*
O=C(NCC1CCCO1)C1CCN(C2CCN(Cc3ccco3)CC2)CC1 (stereo not drawn),-2,7,0,44*,-2,-3
Cc1[nH]c2ccccc2c1C(=O)COC(=O)c1ccccc1O,-1,111*,3,0,-2,124*
O=C(C[C@H]1C[C@@H]2c3cc(NC(=O)C4CCC4)ccc3O[C@@H]2[C@@H](CO)O1)NCc1cccnc1,nt,nt,nt,0,-10,-7
COc1ccc(CC(C)NCC(O)c2ccc(O)c(NC=O)c2)cc1 (stereo not drawn),-5,3,20*!,42,5,-4
CCNC(=O)COc1ccc(OCc2ccccc2)cc1,15,32,6,0,2,15
CO[C@@H]1CN(C)C(=O)c2ccc(NC(=O)Nc3ccc(Cl)cc3)cc2OC[C@@H](C)NC[C@@H]1C,nt,nt,nt,nt,nt,1
COc1cccc(CNC(=O)C[C@H]2C=C[C@H](NS(=O)(=O)c3ccccc3OC)[C@H](CO)O2)c1,nt,nt,nt,0,-1,-3
Cc1cc(C)cc(C(=O)O/N=C(\N)c2ccc(Br)cc2)c1,nt,21,-3,nt,nt,10
C[C@@H]1CN([C@@H](C)CO)S(=O)(=O)c2ccc(-c3cccc(C#N)c3)cc2O[C@@H]1CN(C)C(=O)C1CC1,nt,nt,nt,0,0,-6
O=C(C[C@@H]1CC[C@H](NC(=O)c2ccccc2)[C@@H](CO)O1)NCCc1ccncc1,nt,nt,nt,0,-2,-6
Cc1ccccc1C[n+]1cccc2ccccc21,-6,-17,0,0,50*,-13
CCCN1CCC(=O)N([C@H](CN=[N+]=[N-])Cc2ccccc2)CC1,1,-5,1,0,43*,nt
CCOC(=O)c1cnc2ccc(C)cc2c1Sc1ccc(F)cc1,-5,26,3,nt,nt,32
O=C(N[C@H]1CC[C@H](CCNC(=O)C2CCOCC2)O[C@@H]1CO)c1ccccn1,nt,nt,nt,0,-2,-6
CCCN(C)C[C@@H]1Oc2cc(C#CC(C)C)ccc2S(=O)(=O)N([C@@H](C)CO)C[C@@H]1C,nt,nt,nt,-1,5,-4
COc1cccc(NC(=O)Nc2ccc(C)c(Cl)c2)c1,12,?,2,0,0,55*
Cc1ccc2c(c1)C1CS(=O)(=O)N(CC(C)C)CN1C2 (stereo not drawn),nt,nt,3,nt,nt,nt
COc1ccc(NC(=O)Nc2ccc3c(c2)C(=O)N([C@@H](C)CO)C[C@H](C)[C@H](CN(C)S(=O)(=O)c2ccccc2)O3)cc1,nt,nt,nt,0,4,-6
Cn1nc(C(F)(F)F)cc1-c1ccc(/C=C(\C#N)C(=O)c2ccccc2)s1,16,nt,0,nt,-5,nt
CCc1ccc2c(c1)C1(NN=C(c3ccc(C)cc3)S1)C(=O)N2 (stereo not drawn),nt,nt,5,nt,nt,11
Cc1cccc(NC(=O)Nc2ccc3c(c2)CCC3)c1,22,?,5,0,0,nt
